Measurements as given in PubChem BioAssay (NCI).
About 83,000 compounds went through this panel and 20% of them were active in at least one assay; those are over-represented in the sample as a whole.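 Method: cells in 96-well plates; compound added at one concentration; 48 h incubation; percent growth measured; values under 10 scored active.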 Active and inactive are the calls of the source.

Assays:
Assay in all cases: NCI-60 one-dose screen, 48 h (100 = growth as untreated, 0 = no growth, -100 = all killed)
Conditions in all cases: 10 µM unless noted
SN12C renal = test system: SN12C renal
UO-31 renal = test system: UO-31 renal
TK-10 renal = test system: TK-10 renal
ACHN renal = test system: ACHN renal
CAKI-1 renal = test system: CAKI-1 renal
A498 renal = test system: A498 renal
CCRF-CEM leukemia = test system: CCRF-CEM leukemia
MOLT-4 leukemia = test system: MOLT-4 leukemia
SR leukemia = test system: SR leukemia

Measured: growth

Cc1[nH]c2ccccc2c(=O)c1CC=C(Cl)Cl
inactive: SN12C renal 48.2% | UO-31 renal 20.4% | TK-10 renal 43.4% | ACHN renal 26.8% | CAKI-1 renal 45.8% | A498 renal 96.9% | CCRF-CEM leukemia 21.5% | MOLT-4 leukemia 19.3%
active: SR leukemia -8.18%

Cc1ccc(S(=O)c2ccc([N+](=O)[O-])c3nonc23)cc1 (stereo not drawn)
inactive: SN12C renal 126% | UO-31 renal 97.9% | TK-10 renal 72.3% | ACHN renal 72.4% | CAKI-1 renal 90.5% | A498 renal 84.3%
active: CCRF-CEM leukemia 1.61% | MOLT-4 leukemia -3.44% | SR leukemia -8.16%

O=C(Nc1ccc(-c2nc3cc4ccccc4cc3[nH]2)cc1)c1cccc(Br)c1
inactive: SN12C renal 44.6% | UO-31 renal 13.1% | TK-10 renal 51.8% | ACHN renal 35.1% | CAKI-1 renal 18.2% | CCRF-CEM leukemia 77% | MOLT-4 leukemia 85.4% | SR leukemia 76.4%

CCOC(=O)C1(Cc2ccccc2)CCN(Cc2cccc(OC)c2O)CC1
active: UO-31 renal -11.8% | CAKI-1 renal -11.3% | CCRF-CEM leukemia 9.78% | MOLT-4 leukemia 9.72% | SR leukemia 7.58%
inactive: SN12C renal 10.7% | TK-10 renal 36.7% | ACHN renal 10.8% | A498 renal 21.2%

O=C(Nc1ccc(F)c(Cl)c1)Nc1ccc(Cl)c(Cl)c1
inactive: SN12C renal 75.8% | UO-31 renal 79.2% | TK-10 renal 101% | ACHN renal 96% | CAKI-1 renal 76.1% | A498 renal 69.6% | CCRF-CEM leukemia 64.8% | SR leukemia 10.2%

Cc1sc2ncnc(Sc3nc4ccccc4[nH]3)c2c1C
inactive: SN12C renal 25%
active: UO-31 renal -86.2% | TK-10 renal -87.2% | ACHN renal -82.7% | CAKI-1 renal -68.6% | CCRF-CEM leukemia -53.2% | MOLT-4 leukemia -48.4% | SR leukemia -17.3%

CCOc1cc2c(cc1OCC)C(c1cc(C)c(O)c(C)c1)NCC2 (stereo not drawn)
inactive: SN12C renal 95.7% | UO-31 renal 73.4% | TK-10 renal 107% | ACHN renal 94.2% | CAKI-1 renal 85.2% | A498 renal 88.1% | MOLT-4 leukemia 96.3% | SR leukemia 80.7%

COc1cc(C(C)n2cc(-c3ccccc3)nn2)ccc1OC1CCCC1 (stereo not drawn)
inactive: SN12C renal 75.2% | UO-31 renal 50.9% | TK-10 renal 71.8% | ACHN renal 53.4% | CAKI-1 renal 49.6% | CCRF-CEM leukemia 53.5% | MOLT-4 leukemia 48.6%

c1ccc(-c2ccc(-c3nc4ccccc4[nH]3)cc2)cc1
inactive: SN12C renal 92.9% | UO-31 renal 67.4% | TK-10 renal 84.7% | ACHN renal 90.7% | CAKI-1 renal 93.6% | A498 renal 88.6% | MOLT-4 leukemia 56.9% | SR leukemia 58.8%

CCN(CC)CCCNc1ccnc2cc3ccccc3cc12
inactive: SN12C renal 87.6% | UO-31 renal 106% | TK-10 renal 83.8% | ACHN renal 70.7% | CAKI-1 renal 75.3% | A498 renal 94% | CCRF-CEM leukemia 91.1% | MOLT-4 leukemia 87.3% | SR leukemia 77.5%
